Measurements from PubChem BioAssay AID817 (Emory University Molecular Libraries Screening Center, 2007).
Screen size: about 140,000 compounds; about 300 (0.21%) were called active.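 Rule for the calls: active = z-score above 3 at both the 24 hr and the 30 hr optical density reads; inactive = the rest, inconclusive results apart.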 The list comes from a sample in which actives are over-represented; it also holds similar structures and randomly drawn compounds.

Assay: restorers of sdo1-deficient yeast growth – S. cerevisiae, bone marrow failure model, primary screen (AID 817);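 note: z-score against mean and SD of all compound wells on the same plate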
Conditions: S. cerevisiae sdo1-depleted JHY4D growth rescue, at 10 µM, stronger effect = higher value, pdr5 snq2 efflux-pump mutant strain
[1] = OD600, measured here: growth rescue at 24 h

Compound | z-score (OD600 30 h) | z-score [1]
O=C(NNC1=NCCC1)c1cccc(S(=O)(=O)N2CCCCC2)c1 | 1.39 (inactive) | 1.17
O=C(CN1CCN(S(=O)(=O)c2ccc(Br)cc2)CC1)Nc1ccccc1C(=O)c1ccccc1 | -0.96 (inactive) | -0.1
Cc1ccc(S/C(=N\S(=O)(=O)c2ccc(Cl)cc2)c2ccccc2)cc1 | -0.79 (inactive) | -1.13
COC(=O)c1ccc(NC(=O)CSc2nncc3ccc(OC)c(OC)c23)cc1 | -1.41 (inactive) | -0.89
CCC1CCCCN1C(=S)Nc1ccc(C(C)=O)cc1 (stereo not drawn) | -0.29 (inactive) | -0.44
CCOC(=O)C1=C(C)Nc2nc3ccccc3n2C1c1cccs1 (stereo not drawn) | -0.33 (inactive) | 0.25
CCc1nnc(NC(=O)[C@@H](NC(=O)c2cccc(C)c2)C(C)C)s1 | 0.02 (inactive) | -0.75
Cc1nc2scc(-c3cccs3)c2c(=O)n1N | 0.14 (inactive) | -0.79
CCOC(=O)C1CCN(C(=O)c2ccccc2N(C)S(=O)(=O)c2ccccc2)CC1 | 0.01 (inactive) | -0.21
C=CCOc1c(Br)cc(/C=N\n2nnnc2N)cc1OC | 0.16 (inactive) | 0.27
CCOC(=O)c1c(NC(=S)Nc2ccccc2C)sc2c1CCC2 | -0.66 (inactive) | 0.75
COc1cccc(NC(=O)CN(C)S(=O)(=O)c2ccc(C)cc2)c1 | -1.24 (inactive) | -0.78
c1cncc(-c2nnc3n2C2(CCCCC2)Cc2ccccc2-3)c1 | -0.05 (inactive) | -0.69
CCOC(=O)C1=C(c2ccc(OC)cc2)C(=O)c2ccccc2C1=O | -1.39 (inactive) | -0.65
CC(C)NC(=S)N1CCN(S(C)(=O)=O)CC1 | 0.56 (inactive) | 0.03
CCCCNC(=O)CSc1nc2ccc(NC(=O)CSc3nnc(N)s3)cc2s1 | 0.08 (inactive) | -0.52
Cc1ccc(C)c(NC(=O)CCC(=O)NNC(=O)c2cccs2)c1 | 0.52 (inactive) | -0.15
O=C(/C=C/c1ccc(F)cc1)Nc1cccc(S(=O)(=O)Nc2cccc(C(F)(F)F)c2)c1 | -0.39 (inactive) | -0.2
Cc1cccc(C(=O)c2cccc(C)c2)c1 | -0.29 (inactive) | -0.6
CCN(CC)c1ccc(C(=O)N/N=C(\C)c2cccc(OC)c2)cc1 | 0.86 (inactive) | 0.18
CCc1ccccc1NC(=O)CN(C)C(=O)COc1ccc(C)nc1[N+](=O)[O-] | -0.39 (inactive) | -0.24
COc1ccc(C(C[N+](=O)[O-])n2nc(C)cc2C)cc1 (stereo not drawn) | -2.03 (inactive) | -0.33
O=C(NC(=S)N1CCN(Cc2ccccc2)CC1)c1ccccc1 | 0.36 (inactive) | 0.18
O=C(N/N=C/c1ccc2c(c1)OCO2)c1ccc(Cn2cc([N+](=O)[O-])cn2)o1 | 0.69 (inactive) | -0.21
CS(=O)(=O)Nc1ccc(C(=O)N2CCCC2)cc1 | 8.85 (active) | 8.64
CN(C)C(=O)c1ccc2c(c1)C1C3CCC(C3)C1C(c1ccccc1)N2 (stereo not drawn) | -0.71 (inactive) | -0.66
CCOc1ccc(NC(=S)N2CCC(N(C)CC3CCCO3)CC2)cc1 (stereo not drawn) | 0.68 (inactive) | 1.31

Compound | z-score (OD600 30 h) | z-score [1]
CN(c1ccccc1)S(=O)(=O)c1ccc(Cl)c(C(=O)NCCc2c[nH]c3ccccc23)c1 | 0.35 (inactive) | 0.28
COc1cc(CC(=O)N/N=C/c2ccccc2)c([N+](=O)[O-])cc1OC | 0.66 (inactive) | 0.79
CC1CCCC(NC(=O)COC(=O)[C@@H]2CC(O)CN2S(=O)(=O)c2ccc3c(c2)OCCO3)C1C (stereo partly drawn) | 1.03 (inactive) | 1.42
COc1ccc(-c2noc(-c3cccc(OC)c3OC)n2)cc1OC | 0.11 (inactive) | 0.39
Oc1c(Br)cccc1/C=N/Nc1c(F)c(F)c(F)c(F)c1F | -1.2 (inactive) | -1.07
Cc1[nH]c2ccccc2c1C(=O)COC(=O)C(C)C | 0.17 (inactive) | -0.5
CC(C)NC(=S)N1CCN(C(c2ccccc2)c2ccccc2)CC1 | -1.16 (inactive) | -1.01
Cc1ccc(C(=O)c2ccc(N3CCN(C)CC3)c([N+](=O)[O-])c2)cc1 | 1.82 (inactive) | 1.21
CS(=O)(=O)N(Cc1ccccc1)c1ccc(C(=O)NN=C2CCCCCC2)cc1 | -0.22 (inactive) | -0.83
Fc1ccccc1CNC(=S)Nc1ccc(Cl)cc1 | -1.01 (inactive) | -0.89
Cn1cccc1/C=C1\SC(=S)N(NC(=O)c2ccc(Cl)cc2)C1=O | -1.05 (inactive) | -0.65
COCCn1c(=O)[nH]c(=O)c2cc(C(=O)c3cc(OC)ccc3O)cnc21 | 0.16 (inactive) | 0.23
CCOc1cccc2c1OC1(CCCCC1)N1N=C(c3cccnc3)CC21 (stereo not drawn) | 13.5 (active) | 3.28
O=C(c1ccc(S(=O)(=O)c2ccccc2)cc1)N1CCCCCC1 | 1.85 (inactive) | 2.69
Cc1sc2ncnc(Sc3nc4ccccc4s3)c2c1C | 0.02 (inactive) | -0.34
CCOc1ccc2c(=O)c(-c3ccc4c(c3)OCCCO4)c(C)oc2c1 | 0.07 (inactive) | -0.34
N#Cc1ccccc1NC(=O)COc1c(Br)cc(Br)c2cccnc12 | 0.47 (inactive) | 2.32
O=C(/C=C/c1ccccc1[N+](=O)[O-])NCC1CCCO1 (stereo not drawn) | 1.67 (inactive) | 2.05
O=C1NC(c2ccccc2)CCC1(Cl)Cl (stereo not drawn) | 0.83 (inactive) | -0.01
O=C(COC(=O)/C=C/c1nc2ccccc2s1)Nc1ccccc1Oc1ccccc1 | -0.21 (inactive) | 0.04
COc1cccc(-c2nnc(NC(=O)c3ccc(S(=O)(=O)N(CC(C)C)CC(C)C)cc3)o2)c1 | 5.73 (active) | 8.93
Cc1cccc(N=C2NN=C(c3c[nH]c4ccccc34)CS2)c1 | -1 (inactive) | -0.78
CN(C)c1ccc(Nc2c3c4c(cccc4n(C)c2=O)C(=O)c2ccccc2-3)cc1 | 12.3 (active) | 10.3
O=c1[nH]c2ccccc2s1 | 0.98 (inactive) | 1.68
Cc1ccccc1NC(=S)N(CCCN1CCOCC1)Cc1cccs1 | 0.26 (inactive) | 0.42
COC(=O)Cc1ccc(OCC(=O)Nc2ccc(OC(F)(F)F)cc2)cc1 | 0.38 (inactive) | 0.19
COc1ccc(C2Nc3ccccc3C(=O)N2c2ccc(Cl)cc2)cc1Cn1cc([N+](=O)[O-])cn1 (stereo not drawn) | -0.41 (inactive) | -0.21
